Measurements: PubChem BioAssay (NCI)
Compounds without any hit were thinned out: in the full panel of roughly 79,000, 15% have a hit. A number with no mark means an inactive call. Calls of active or inactive are those of the source. No stated cut-off is given here; in the data, active means growth inhibition above about 70%; inactive means the rest.

How the values were obtained:
[1] = NCI Yeast Anticancer Drug Screen. Data for the rad50 strain (AID 155);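 further: 0% = growth of vehicle-only cultures of the same strain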; settings: S. cerevisiae rad50 strain growth inhibition; at 50.0 µM; hits give high values
Summary of the method: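 Growth of the mutant yeast was measured after compound exposure and referenced to vehicle-treated cultures.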

[2] = NCI Yeast Anticancer Drug Screen. Data for the mec2-1 strain (AID 157); settings: S. cerevisiae mec2-1 strain, at 50.0 µM, hits give high values
Summary of the method: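 Each compound was tested on mec2-1 yeast, a strain altered in DNA damage repair or cell cycle control. Growth inhibition is reported relative to vehicle.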

[3] = NCI Yeast Anticancer Drug Screen. Data for the sgs1 mgt1 strain (AID 161);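 further: 0% = growth of cultures given vehicle only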; settings: S. cerevisiae sgs1 mgt1 strain, at 50.0 µM, hits give high values
Summary of the method: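 Read-out: growth inhibition vs vehicle controls. Cells: mutant yeast strain deficient in DNA damage repair.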

[4] = NCI Yeast Anticancer Drug Screen. Data for the cln2 rad14 strain (AID 165);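 further: 0% = growth equal to vehicle treated cultures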; settings: S. cerevisiae cln2 rad14 strain, at 50.0 µM, hits give high values
Summary of the method: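 Test compounds were added to cln2 rad14 yeast cultures; inhibition of growth was then determined by comparison with vehicle treatment.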

[5] = NCI Yeast Anticancer Drug Screen. Data for the bub3 strain (AID 167); settings: S. cerevisiae bub3 mutant strain, at 50.0 µM, hits give high values
Summary of the method: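 Whole-cell yeast assay. The mutant strain was incubated with compounds, and growth inhibition was determined by comparison with vehicle-treated cells.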

[6] = NCI Yeast Anticancer Drug Screen. Data for the mlh1 rad18 strain (AID 175); settings: S. cerevisiae mlh1 rad18 strain growth inhibition; at 50.0 µM; hits give high values
Summary of the method: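 Inhibition values reflect reduced growth of mutant yeast versus vehicle-treated controls following compound exposure; the mutations affect DNA damage repair.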

| Structure (SMILES) | growth inhibition [1] | growth inhibition [2] | growth inhibition [3] | growth inhibition [4] | growth inhibition [5] | growth inhibition [6] |
| --- | --- | --- | --- | --- | --- | --- |
| CC(=O)NNc1nc(C)c(C(=O)/C=C/c2ccc(Cl)cc2)s1 | 44.2% | 12.7% | 21.7% | 27.4% | 19% | 30.2% |
| Cc1ccc(S(=O)C(C)C(Cl)c2ccccc2)cc1 (centres undefined) | -3.6% | 0.2% | 5.6% | 16.9% | 11.7% | 6.9% |
| C=CCNC(=S)NNC(=O)c1ccncc1 | -19.8% | -10.3% | -21.6% | -82.8% | 2.4% | -23.8% |
| O=C(CCCC(=O)Nc1ccc2[nH]c3ccccc3c(=O)c2c1)Nc1ccc2[nH]c3ccccc3c(=O)c2c1 | 12.7% | -8.6% | -0.3% | 20.9% | -3.55% | 2.95% |
| CCOC(=O)c1nc(N)c2c(CC#N)nn(C)c2n1 | 2.35% | -15.4% | 8.3% | -9.75% | 9.95% | -16.4% |
| CCCCCCCCCC(=O)N/N=C/c1cccnc1 | 88.2% (active) | 87% (active) | 95.9% (active) | 26.2% | 71.1% (active) | 91.3% (active) |
| CC(CCC(=O)CS(C)=O)C1CCC2C3CCC4CCCCC4(C)C3CCC12C (centres undefined) | 34.1% | -20.4% | 25.8% | 11.6% | -4% | 0.95% |
| Nc1cccc(C(O)c2ccccc2)c1 (centres undefined) | 11.2% | -1.15% | 0.1% | 6.25% | 7.3% | 13.1% |
| O=C1c2ccccc2SC[C@@H]2CCCN12 | 22.9% | -7.75% | -3.6% | 9.35% | 3.35% | 2.35% |
| COc1c2occc2c(CC(O)C(C)(C)O)c2ccc(=O)oc12 (centres undefined) | 13.4% | -20.7% | 14.8% | -6.75% | -3.75% | -13.2% |
| CC/C(=C\c1ccccc1OC)c1ccncc1 | 14.2% | -0.1% | 30.4% | 12.2% | 36.6% | 1.55% |
| CCCCN=C(C)CC(=O)CC(=O)c1ccccc1 | 30.3% | 23.1% | 44.4% | -53.6% | 22.4% | 33.9% |
| SCCc1ccccc1 | -8.85% | -35.1% | -8.9% | -14% | 11.9% | -3.15% |
| OC1COC(C2CCCO2)OC1 (centres undefined) | 10.4% | -6.2% | -2.35% | 1.35% | -13.7% | 11.8% |
| N#CNC1=NC(N)C(c2nc3ccccc3[nH]2)=C(CCCC(=O)Nc2cccc([N+](=O)[O-])c2)N1 (centres undefined) | 17.1% | 17.1% | 5.45% | 25.9% | 35.9% | 5.65% |
| N#CCCn1cnc2c(Cl)ncnc21 | -10.2% | 5.15% | -18.2% | -12.7% | -7% | -2.6% |
| O=c1[nH]c2cccnc2c(=O)n1O | -6.5% | -8.7% | -7.35% | -39.8% | 12.2% | -5.5% |
| CCOC(=O)c1ccc(N=Nc2c(N)nc(N)nc2N)cc1 | -10.4% | 10.3% | -1.7% | -61.4% | -0.15% | -11% |
| O=c1c2ccccc2c(=O)c2c1ccc1[nH]c3ccccc3sc12 | -7.15% | -1.75% | 7.6% | -20.1% | 6.2% | -6.6% |
| CC(=O)c1ccc(OCc2ccccc2)c(OCc2ccccc2)c1 | 2.45% | 0.8% | 22.8% | 10.9% | 22.1% | 11.2% |

| Structure (SMILES) | growth inhibition [1] | growth inhibition [2] | growth inhibition [3] | growth inhibition [4] | growth inhibition [5] | growth inhibition [6] |
| --- | --- | --- | --- | --- | --- | --- |
| CC(=O)OC1(C(=O)OCC2CCCO2)CCCC1 (centres undefined) | -9.6% | 5.4% | -3.5% | -9.8% | 25.8% | 6.9% |
| CC=C=C(C)CN | -6.4% | -3.8% | -9.6% | -7.95% | -6.25% | -8.45% |
| Cc1ccc(N=CN(C)C)c(Cl)c1 | -4.5% | 0.8% | 4.6% | -16.8% | -7.4% | -23.1% |
| CCOC(=O)/C(C#N)=N/Nc1ccc(S(=O)(=O)NC(C)=O)cc1 | -16.6% | -10.5% | 5.8% | 11.5% | -2.95% | -4.4% |
| O=C(O)CCc1ccc([N+](=O)[O-])cc1Cl | 5.8% | 4.95% | 7.3% | -24.6% | -17.4% | -0.4% |
| COc1ccc(OC)c2c(NCCNCCO)cc(NCCNCCO)nc12 | 15.2% | -4.75% | -15.7% | 0% | -3.2% | 7.5% |
| CC(=O)Nc1ccc2oc(=O)[nH]c(=O)c2c1 | 10.8% | -15.1% | 6.3% | 9.9% | -18.6% | -0.55% |
| COc1cc2c(cc1OC)[C@H](C)N1CCc3cc(OC)c(OC)cc3[C@@H]1C2 | 2.1% | -29.6% | 6.65% | 14.3% | 9.45% | -37% |
| COc1ccc2nc3ccccc3c(NCCCN(C)C)c2c1[N+](=O)[O-] | -8.1% | -19.6% | 12.9% | -22.2% | -13.3% | -4.7% |
| O=C(O)C12CCC(CC1=O)C2 (centres undefined) | 5.8% | 4.4% | 11.3% | 13.7% | -2% | 14.1% |
| C=CCCCCCCCCC(=O)OC | -11.8% | -17.9% | 10.2% | -10.5% | -5.1% | -31.4% |
| CC1CCC(=O)N1C (centres undefined) | -19.1% | -1.35% | -16.1% | -21.6% | -0.45% | -9.5% |
| CN1CCC(=C2c3ccccc3CC(O)c3sccc32)CC1 (centres undefined) | 24.2% | 5.7% | -16.6% | 3.5% | 9.2% | 39% |
| CCc1c(O)c2c(c(O)c1C(C)=O)C(=O)c1c(cc(O)c(C(=O)O)c1C(=O)O)C2=O | -3.15% | 9.8% | 24.2% | 10.2% | 20.3% | 12.8% |
| CCN(CC)C1Oc2cc3c(cc2C(c2cccc(OC)c2O)C1C)OCO3 (centres undefined) | 21.1% | -0.15% | 22.8% | 21.7% | 15.2% | -1.4% |
| CCC[CH2][Ge]([CH2]CCC)([CH2]CCC)[n]1ccc2ccccc21 | 24% | 31.2% | 47% | 20.3% | 45.9% | 44.7% |
| COc1cc(NS(=O)(=O)c2ccc(C)cc2)c2c(c1N)C(=O)c1ccccc1C2=O | -3.4% | -8.15% | -4.1% | 5.35% | 5.55% | -1.05% |
| Cn1c(=O)c2[nH]c(SCc3cccnc3)nc2n(C)c1=O | -4.35% | -11.1% | 6.85% | -44.9% | 4.7% | -10.6% |
| CCCCS(=O)(=O)c1ccc(Cl)cc1 | -2.65% | -13.9% | -4.45% | -16% | -3.9% | 21.9% |
